Screening results as filed in PubChem.
TrxR1 inh – rat TrxR1 inhibition. recombinant rTrxR1, NADPH fluorescence consumption, selenite substrate. Potency, µM (top dose mostly 114 µM), for inactives: top-dose activity change, negative = inhibition, hits mostly inhibitors. 390,000 tested, 1% active. O89049. AID 588453; also: potency is read from the fitted curve at half-maximal effect; nearly all actives have a fitted effect of over 65% in size
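Rat TrxR1 (90 nM in the dispensed reagent) was pre-reduced with 400 uM NADPH for 5 min at room temperature, then incubated with compound for 15 min. After 400 uM selenite was added, NADPH fluorescence (Ex 340/Em 450 nm) was followed for 8 min.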
GALK inhibitor – blocks human galactokinase activity; Potency, µM (titrated, usually from 57.5 µM), without a hit: top-dose activity change, negative = inhibition, usual class: inhibitors; AID 1868; P51570; 270,000 tested, 0.007% active; Purified GALK, Kinase-Glo residual ATP luminescence; also: potency is read from the fitted curve at half-maximal effect
Target sequence (P51570 whole entry, looked up): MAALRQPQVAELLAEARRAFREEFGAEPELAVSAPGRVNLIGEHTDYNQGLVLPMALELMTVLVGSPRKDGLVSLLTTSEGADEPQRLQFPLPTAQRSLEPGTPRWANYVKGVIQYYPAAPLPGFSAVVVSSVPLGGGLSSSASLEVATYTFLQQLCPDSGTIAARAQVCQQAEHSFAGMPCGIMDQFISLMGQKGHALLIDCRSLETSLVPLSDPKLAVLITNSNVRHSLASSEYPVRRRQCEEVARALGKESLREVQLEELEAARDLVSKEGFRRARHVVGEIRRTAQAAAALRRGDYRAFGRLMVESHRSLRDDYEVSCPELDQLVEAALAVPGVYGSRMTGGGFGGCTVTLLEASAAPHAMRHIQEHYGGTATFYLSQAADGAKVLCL
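Galactose (100 uM) and ATP (35 uM) were turned over by 5 nM GALK for 1 h at RT. Kinase-Glo Plus then converted the remaining ATP into a luminescent signal.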
Giardia kill – Giardia lamblia killing; Giardia lamblia trophozoite viability; activity change, % at 7.66 µM, hits read low; 340,000 tested, 0.15% active; AID 540267; in the data active = activity change below about -80%; inconclusive = between about -30% and that limit;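 also: parasites exposed to compound for two days anaerobically before the ATP read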
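Viability, read as ATP luminescence: trophozoites at 100 cells/well, compound added, 48 hrs anaerobic at 37 deg C, then 15-30 min room-temperature development before reading.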
TrxR1 substrate – is turned over as a substrate by rat TrxR1; O89049; purified TrxR1 substrate turnover, NADPH consumption readout; Potency, µM (doses to about 114 µM), for the others: at the top dose activity change, negative = substrate turnover; 390,000 tested, 0.01% active; AID 588456; also: potency is read from the fitted curve at half-maximal effect; nearly all actives have a fitted effect of over 50% in size
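Rat TrxR1, dispensed at 90 nM, was prereduced with 400 uM NADPH (final) for 5 min at ~22 deg C, then incubated with compound 15 min before 400 uM selenite. A first-read NADPH fluorescence drop versus no-compound background flagged substrates.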
KAT2A inh – blocks human GCN5L2 histone acetyltransferase; GCN5L2 HAT assay, ThioGlo1 CoA-SH fluorescence; Q92830; 390,000 tested, 0.21% active; Potency, µM (top dose mostly 58.9 µM), without a hit: at the highest dose activity change, negative = inhibition, actives largely listed as inhibitors; AID 504327; also: potency is read from the fitted curve at half-maximal effect
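Titration-based screen in which CoA formation is detected via maleimide probe ThioGlo1 (50uM) turning fluorescent on thiol reaction; substrates H3(1-25) 75uM and acetyl-CoA 70uM, GCN5L2 20nM, 20 min incubation at room temperature.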
Pin1 inh – blocks the human prolyl isomerase Pin1 | Q13526 | Pin1 FP peptide displacement, HiFluor488, 10 min | Potency, µM (doses to about 115 µM), for the others: top-dose activity, negative = inhibition, actives largely listed as inhibitors | 390,000 tested, 0.009% active | AID 504891; active = well fitted inhibition curve with a large enough effect in the polarisation, with a control signal flat, not every such curve was filed as active; inconclusive = small, poorly fitted or top-dose-only effect, or effect the other way, or a change in a side signal; inactive = no such curve, though single readings can be large or run the other way; the % refers to the polarisation; also: potency is read from the fitted curve at half-maximal effect
Target sequence (Q13526 whole entry, looked up): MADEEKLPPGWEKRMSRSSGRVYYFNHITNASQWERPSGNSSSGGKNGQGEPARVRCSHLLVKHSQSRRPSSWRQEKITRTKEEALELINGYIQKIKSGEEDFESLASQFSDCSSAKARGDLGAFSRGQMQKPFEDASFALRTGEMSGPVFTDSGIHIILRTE
* hit, by the source's call; ? = inconclusive; · = no result shown; [ ] = dose if it differs, or a comment. In the library only some 1.3% were active in any assay of this set; here they are far more common. Unless noted, calls follow the shape of the dose curve; as a rule, active = well fitted curve in the direction sought with a large enough effect; inconclusive = small, poorly fitted or top-dose-only effect, or another doubt; inactive = no such curve, though single readings can be large; an effect the other way counts as inactive or inconclusive. % is scaled to controls: 0 for no effect and ±100 for the full control effect.

SMILES	TrxR1 inh	GALK inhibitor	Giardia kill	TrxR1 substrate	KAT2A inh	Pin1 inh
O=C(O)c1cccc(-n2sc3ccccc3c2=O)c1	160%[57.1 µM]	·	3	-11%[57.1 µM]	1.3µM*	-14%
COc1ccc(C(C(=O)NC2CCCCC2)N(C(=O)CCl)c2ccc(Cl)cc2)cc1 (stereo not given)	?	1%	8	-8%	-5%	1%
CO/N=C(/C(=O)N[C@@H]1C(=O)N2C(C(=O)O)=C(CSc3cnns3)CS[C@H]12)c1csc(N)n1	·	·	·	·	-8%	·
CCCCN(C)CCNC(=O)c1cc2cc3ccc(OC)cc3nc2o1	45µM*	3%	8	606%	?	-4%
COc1ccc(C(=O)CC(=O)c2ccccc2)cc1	15%[11.4 µM]	·	13	-6%[57.1 µM]	·	6%
CCC(=O)NC(c1ccc(C)s1)c1cc(Cl)c2cccnc2c1O (stereo not given)	·	·	·	·	·	4%
NC(=O)C1CCN(c2ncc(-c3ccc4c(c3)OC(F)(F)O4)s2)CC1	·	·	·	·	·	1%
CCN(CC)C(=O)c1ccc(S(=O)(=O)Cc2ccc(C)cc2)c([N+](=O)[O-])c1	32µM*	8%	31	11%	-6%	-3%
C/C(=C\c1ccccc1)CN1CCN(c2ccccc2)CC1	20%	0%	-10	7%	1%	-8%
CC(=C\C(=O)O)/C(=C/c1ccco1)C(=O)O	?	-1%	11	-5%	2%	-22%
O=C(CC(Nc1cccc(Cl)c1Cl)C(=O)OCC(=O)c1cccs1)c1ccccc1 (stereo not given)	?	3%	-5	4%	-37%	21%
O=c1c2cc(F)ccc2sn1-c1ccccc1	161%	·	-8	-16%	1.1µM*	1%
CCCCN(C(=O)/C=C/c1ccco1)c1c(N)n(CCC)c(=O)[nH]c1=O	-8%[57.1 µM]	6%	-1	-13%	-19%	11%
O=C(O)/C=C/S(=O)(=O)c1ccc2ccccc2c1	11µM*	3%	-10	7%	1%	2%
Cc1ccc(Nc2c(-c3ccc(N4CCOCC4)cc3)nc3c(C)cccn23)cc1	?	·	·	132%	?	?
COc1ccc(CCNC(=O)CSc2ccc(-c3ccco3)nn2)cc1OC	?	2%	2	0%	-8%	-2%
Cc1cc(C)c2c(CC(=O)Nc3nnc(C(C)C)s3)coc2c1	24%	·	·	11%	-8%	6%
COc1ccc(Cn2c(C)ccc2C)cc1	32µM*	1%	29	-1%	0%	?
COC(=O)c1ccc(N2C(=O)Cc3cc(OC)c(OC)cc3C2c2ccc(F)cc2)cc1 (stereo not given)	19%	·	·	-4%	-3%	1%
CCOC(=O)c1c(NC(=S)Nc2ccccc2)sc2c1CC(C)(C)SC2	?	3%	-11	1%[57.1 µM]	-7%	17%
Clc1nssc1=Nc1ccc(Br)cc1	-17%[57.1 µM]	3%	-11	4%[57.1 µM]	8.9µM*	1%
CCOC(=O)c1ccc(N2C(=O)C3C(C2=O)C(C(=O)c2ccc(Cl)cc2)N2CCCC32)cc1 (stereo not given)	3.5µM*	-2%	6	-1%	?	?
O=C(N/N=C/c1ccco1)C(O)c1ccccc1 (stereo not given)	14%	-1%	-8	-1%	1%	-14%
Cc1ccc(S(=O)(=O)N2CCCN(C)CC2)cc1	28µM*	0%	-14	5%	-4%	-6%
COc1ccc(-c2nnc3n2N=C(c2cc(OC)ccc2OC)CS3)cc1	·	·	·	·	·	3%
SMILES	TrxR1 inh	GALK inhibitor	Giardia kill	TrxR1 substrate	KAT2A inh	Pin1 inh
CN1CCN/C1=C(/C(Cl)=C(Cl)Cl)[N+](=O)[O-]	3.2µM*	8%	-15	8%[57.1 µM]	-9%	0%
Cc1cc(NS(=O)(=O)c2ccc3c(c2)CCC(=O)N3)ccc1F	·	·	·	·	·	-3%
CSC1=C(C#N)C(c2ccccc2C)C(C#N)=C(N)N1 (stereo not given)	50µM*	-1%	6	-4%	-6%	-7%
O=C(CN(C1CCCCC1)S(=O)(=O)c1ccc(F)cc1)NCC1CCCO1 (stereo not given)	-13%	·	-84*	-3%	·	3%
Cc1ccc(S(=O)(=O)CCC(=O)N2CCN(c3ccc(Cl)cc3)CC2)cc1	50µM*	-1%	-5	0%	-4%	0%
Fc1ccc(CSc2nnc(-c3cccnc3)n2Cc2ccco2)cc1	?	0%	15	18%	-5%	2%
Cc1ccc2c(c1)cc1c(=O)n(CC(=O)N3CCCC3)nc(C)n12	2%	-4%	-12	11%	-8%	3%
O=C(/C=C/c1ccco1)NCC(=O)N/N=C/c1ccccc1[N+](=O)[O-]	45µM*	-1%	0	-4%	-7%	?
CCOC(=O)c1cnc2ccc(C(=O)OC)cc2c1NCCN1CCOCC1	45µM*	10%	9	7%	1%	-2%
CC(=O)NNC(=S)NC(=O)c1cccc([N+](=O)[O-])c1	50µM*	0%	20	5%	?	?
O=S(NCc1ccccc1)C12CC3CC(CC(C3)C1)C2 (stereo not given)	0%	-3%	-7	5%	-10%	-1%
CC1CCN(c2ccc(NC(=S)NC(=O)c3ccco3)cc2)CC1	-30%	-6%	8	-7%	22µM*	-9%
CCN(CC)c1ccc(/C=N/Nc2cccc(C)c2)c(O)c1	22µM*	0%	-14	-18%	-11%	0%
COc1cccc(NC(=S)NC(=O)/C=C/c2ccco2)c1	-31%[57.1 µM]	0%	-4	6%[57.1 µM]	-13%	2%
Cc1ccc(N)c(Cl)c1	·	·	·	·	8%	·
CC[C@@H](C(=O)[C@@H](C)[C@@H](O)[C@H](C)CCc1ccc(C)c(O)c1C(=O)O)C1O[C@](CC)(C2CC[C@](O)(CC)[C@H](C)O2)C[C@@H]1C (stereo not given in full)	·	·	·	·	16µM*	·
CS(=O)(=O)c1ccc(C(=O)OCC(=O)Nc2cccnc2Cl)cc1[N+](=O)[O-]	2.5µM*	·	-9	3%	-3%	7%
